# According to article PMC12864922, “TDP-43 directly inhibits mRNA accumulation in neurites through modulation of mRNA stability”:
# Over roughly 9,900 sequences, “r (bound/input frequency ratio)” has its median near 0.7; the highest 2% begin near 6.5. For the sample, the highest values were picked, then their nearest neighbours and some sequences at random.
# B1: ENSMUSG00000043670.63|Diras1 (ssRNA)
# RNA: GGGAGUUCUACAGUCCGACGAUCGCUUCGAUAUCCGCAUGCUAAGACCUCUCCCUCUAUAUCUCUUUGCUCCCCCACCCCCAUUCUAUCUGCACCCCACAACCACACACUGGAGGUUUGAUCCCUGUGGAUCUGAAAACAGGGACCUGGCUAAGGAACUGCUCAUCCCAGUCAGGCCCAGAGAGGUUACCUUGCCUCUCCAUCUCUGUCCCUGUGUGCCCAGCCAUGCCCACUGUCCCUGUCCCUCACAUUCUAUCACUGUGACCUCUGGGGAGUGCCCAUUGACCUCAUCUUCCUUCACUAACUCUUGCGGUCGCACUAGUGUGGAAUUCUCGGGUGUCAAGG
# B2: ENSMUSG00000058297.300|Spock2 (ssRNA)
# RNA: GGGAGUUCUACAGUCCGACGAUCGCUUCGAUAUCCGCAUGCUAAGGGCCACCCUGAUGCCCAGGAAGAGUGAGGGCAGCCCCCUGUGUGGUGGAAGAGGCUGGGCAGCUAGCUACUGGGGACCUUGUGCUGAGGCUUCCAGGACAAAGCCCCAGUCUGGCUCUCCCCCAGCCUCUCAGGGGCACUGGCUGGUCACAUCCACUGAGUAUUGAUCGGUUGGACUUUAGGGAAGAGCCUCCUCCUUCCCAUUCCUUUCUGCCACCCUGGAAUGGCCACCUUAAUCGUCAUCUCCUCGGGGGGAAUACUCUUGCGGUCGCACUAGUGUGGAAUUCUCGGGUGUCAAGG
# B3: ENSMUSG00000031028.551|Tub (ssRNA)
# RNA: GGGAGUUCUACAGUCCGACGAUCGCUUCGAUAUCCGCAUGCUACCUGGUUUCCCUUCUCAGCAGUCCUGGCCUCCCCUUCUCUGUAUUCCUUGCCCCAGCUACGAUAUCCUCAUGGGAUUUCAGGAUGCCAGGUGCCAUCAAAGCAUGCUUUUUUGUGGUGCCUAGCACUGUGACUGGGGCCCAACUGCCCUGCAGAGUUGGGACCUUGCACUGCCCUAGACCCUGGCUUUAGAUCUGCUUCAGUCUCCAGAACAGGCUAUGGGAUAGAUUUUUCUUUCAGUUUAUGGCCACCUGCCCAAAUUCUCUUGCGGUCGCACUAGUGUGGAAUUCUCGGGUGUCAAGG
# B4: ENSMUSG00000028439.8|Fam219a|14:18;220:226 (ssRNA)
# RNA: GGGAGUUCUACAGUCCGACGAUCGCUUCGAUAUCCGCAUGCUAAACCCCACCUGCAACACAUGUCAGGCCACUUCCUCCACCGCCUGCCACAUUCAGUAGUGGGCGGGGUCGCCGCGGUGCACGGGGCGCUGACCUGGGCCCGGUGGGAUGCAGCAGGAGAGACCCCUACCCUGCUGGUCCACUGGUCCCCAGCCCCGCGCCUCUUAGAGCCGCCAACCUCGUAACAGUCAUUGCUUCCUCCUAUGGUAGGACGUGUACCUCACACACAUCAAGGAGCCGGAGAAACCAAAACCGGGUCUGUCCUCUUGCGGUCGCACUAGUGUGGAAUUCUCGGGUGUCAAGG
# B5: ENSMUSG00000034801.23|Sos2 (ssRNA)
# RNA: GGGAGUUCUACAGUCCGACGAUCGCUUCGAUAUCCGCAUGCUAGAUUCCACGCAGCUGUCACUUGCUCAGCUCCAGUCACAGCAGCCUUGCUCAUCUUCCAGCUCCUCCUGUCCCACCAAGGCAGAAUUCAAGCCCUCUCUUACCAAAGCUGCCACCAAAGACUUACAAACGGGAGCUUUCCCACCCGCCACUGUAUAGACUGCCUCUGCUGGAAAAUGCAGAAACUCCUCAAUGACCUUGGCCAUAUGUAGUCAUUGACACUGGAAUAGUAUUUGUAAAGGUUUUUAAUUUAUUCAAAAAGACUCUUGCGGUCGCACUAGUGUGGAAUUCUCGGGUGUCAAGG
# B6: ENSMUSG00000028439.139|Fam219a (ssRNA)
# RNA: GGGAGUUCUACAGUCCGACGAUCGCUUCGAUAUCCGCAUGCUAUCUGCCUCAUCCCCACACCGCCCUGCCACCCCCAGUCUUCUGUCUAUUGGUUCCAGGCUGGAAGCAAGAGAUAAGGCUGGCCUCCUGUGCCCCAUUGCCAUUUCACCCUAGCUCAAAGUCCAGGAGCCAGGCUUCCAGAAAGGCUCUUCAAGAGCAAGCUUAAGGAAAUACAGUGAGCCAAGUGGCUGUAUGAUAUGGUAUGGUAUGGUAUGGUAUGGUAUGGUAUGGUAUGCACAUGUGUGUGCAUGUGUGUGUGCCUGCUCUUGCGGUCGCACUAGUGUGGAAUUCUCGGGUGUCAAGG
# B7: ENSMUSG00000028439.144|Fam219a (ssRNA)
# RNA: GGGAGUUCUACAGUCCGACGAUCGCUUCGAUAUCCGCAUGCUACCCAGUCUUCUGUCUAUUGGUUCCAGGCUGGAAGCAAGAGAUAAGGCUGGCCUCCUGUGCCCCAUUGCCAUUUCACCCUAGCUCAAAGUCCAGGAGCCAGGCUUCCAGAAAGGCUCUUCAAGAGCAAGCUUAAGGAAAUACAGUGAGCCAAGUGGCUGUAUGAUAUGGUAUGGUAUGGUAUGGUAUGGUAUGGUAUGGUAUGCACAUGUGUGUGCAUGUGUGUGUGCCUGUGUGUGUGCGUGUGCGUGUGUGUAUGUGUGCUCUUGCGGUCGCACUAGUGUGGAAUUCUCGGGUGUCAAGG
# B8: ENSMUSG00000028439.143|Fam219a (ssRNA)
# RNA: GGGAGUUCUACAGUCCGACGAUCGCUUCGAUAUCCGCAUGCUAGCCACCCCCAGUCUUCUGUCUAUUGGUUCCAGGCUGGAAGCAAGAGAUAAGGCUGGCCUCCUGUGCCCCAUUGCCAUUUCACCCUAGCUCAAAGUCCAGGAGCCAGGCUUCCAGAAAGGCUCUUCAAGAGCAAGCUUAAGGAAAUACAGUGAGCCAAGUGGCUGUAUGAUAUGGUAUGGUAUGGUAUGGUAUGGUAUGGUAUGGUAUGCACAUGUGUGUGCAUGUGUGUGUGCCUGUGUGUGUGCGUGUGCGUGUGUGUACUCUUGCGGUCGCACUAGUGUGGAAUUCUCGGGUGUCAAGG
# B9: ENSMUSG00000028439.145|Fam219a (ssRNA)
# RNA: GGGAGUUCUACAGUCCGACGAUCGCUUCGAUAUCCGCAUGCUACUUCUGUCUAUUGGUUCCAGGCUGGAAGCAAGAGAUAAGGCUGGCCUCCUGUGCCCCAUUGCCAUUUCACCCUAGCUCAAAGUCCAGGAGCCAGGCUUCCAGAAAGGCUCUUCAAGAGCAAGCUUAAGGAAAUACAGUGAGCCAAGUGGCUGUAUGAUAUGGUAUGGUAUGGUAUGGUAUGGUAUGGUAUGGUAUGCACAUGUGUGUGCAUGUGUGUGUGCCUGUGUGUGUGCGUGUGCGUGUGUGUAUGUGUGUGCGUGCUCUUGCGGUCGCACUAGUGUGGAAUUCUCGGGUGUCAAGG
# B10: ENSMUSG00000028439.142|Fam219a (ssRNA)
# RNA: GGGAGUUCUACAGUCCGACGAUCGCUUCGAUAUCCGCAUGCUACGCCCUGCCACCCCCAGUCUUCUGUCUAUUGGUUCCAGGCUGGAAGCAAGAGAUAAGGCUGGCCUCCUGUGCCCCAUUGCCAUUUCACCCUAGCUCAAAGUCCAGGAGCCAGGCUUCCAGAAAGGCUCUUCAAGAGCAAGCUUAAGGAAAUACAGUGAGCCAAGUGGCUGUAUGAUAUGGUAUGGUAUGGUAUGGUAUGGUAUGGUAUGGUAUGCACAUGUGUGUGCAUGUGUGUGUGCCUGUGUGUGUGCGUGUGCGUGCUCUUGCGGUCGCACUAGUGUGGAAUUCUCGGGUGUCAAGG
# B11: ENSMUSG00000028439.146|Fam219a (ssRNA)
# RNA: GGGAGUUCUACAGUCCGACGAUCGCUUCGAUAUCCGCAUGCUAUCUAUUGGUUCCAGGCUGGAAGCAAGAGAUAAGGCUGGCCUCCUGUGCCCCAUUGCCAUUUCACCCUAGCUCAAAGUCCAGGAGCCAGGCUUCCAGAAAGGCUCUUCAAGAGCAAGCUUAAGGAAAUACAGUGAGCCAAGUGGCUGUAUGAUAUGGUAUGGUAUGGUAUGGUAUGGUAUGGUAUGGUAUGCACAUGUGUGUGCAUGUGUGUGUGCCUGUGUGUGUGCGUGUGCGUGUGUGUAUGUGUGUGCGUGUGUGUGCUCUUGCGGUCGCACUAGUGUGGAAUUCUCGGGUGUCAAGG
# Target: TDP-43 (Homo sapiens, UniProt Q13148 1-414)
# Assay: RNA Bind-n-Seq with designed 260-mer pool; 25 mM Tris-HCl, 150 mM KCl, 3 mM MgCl2, BSA (printed 500 mg/mL), 20 units/mL SUPERase IN; pH not stated; 500 nM RNA pool, 1 h, 4 C; TDP-43 5, 50, 500 nM; high values mean tight binding
# Details: protein: recombinant; tags: SBP (GST cleaved off with PreScission; pGEX-GST-SBP)
# How it was run: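 Recombinant SBP-tagged TDP-43 at 5, 50 or 500 nM was captured on streptavidin beads, then incubated 1 h at 4 °C with 500 nM of an in vitro-transcribed 260-nt 3′ UTR oligo pool in 25 mM Tris-HCl, 150 mM KCl, 3 mM MgCl2, BSA and SUPERase IN. Bound RNA was washed, eluted with biotin, reverse transcribed, PCR-amplified and sequenced. Binding is R, each oligo's mapped-read-normalized abundance in the bound sample divided by its abundance in input. Duplicates used two independent protein batches.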
# TDP-43, sequence (Q13148 whole entry): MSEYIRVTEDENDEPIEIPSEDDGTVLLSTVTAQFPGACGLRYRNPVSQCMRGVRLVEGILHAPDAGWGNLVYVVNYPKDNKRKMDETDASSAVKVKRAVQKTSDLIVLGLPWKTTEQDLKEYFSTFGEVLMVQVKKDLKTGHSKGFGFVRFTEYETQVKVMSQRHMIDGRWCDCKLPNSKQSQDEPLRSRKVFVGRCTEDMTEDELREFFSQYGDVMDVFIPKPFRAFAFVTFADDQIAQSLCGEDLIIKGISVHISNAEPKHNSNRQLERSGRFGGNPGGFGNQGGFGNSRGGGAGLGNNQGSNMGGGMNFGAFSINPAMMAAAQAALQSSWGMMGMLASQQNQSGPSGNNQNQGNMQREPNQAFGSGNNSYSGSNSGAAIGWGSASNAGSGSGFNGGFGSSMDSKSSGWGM
row,Binder,binding signal
1,B1,2.02 R (bound/input frequency ratio)
2,B2,0.798 R (bound/input frequency ratio)
3,B3,0.798 R (bound/input frequency ratio)
4,B4,0.367 R (bound/input frequency ratio)
5,B5,0.462 R (bound/input frequency ratio)
6,B6,2.12 R (bound/input frequency ratio)
7,B7,6.06 R (bound/input frequency ratio)
8,B8,5.96 R (bound/input frequency ratio)
9,B9,8.23 R (bound/input frequency ratio)
10,B10,4.5 R (bound/input frequency ratio)
11,B11,7.87 R (bound/input frequency ratio)
